Assay results taken from the supplement of paper PMC12494721.
Counter-ions that a name gives are not always drawn.

How the values were obtained:
Conditions in all cases: incubation time: 27 h, anaerobic, 37 °C;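 for the amine columns active = adjusted P below 0.05 in both replicates with a change the same way and a mean fold change under 0.8 or over 1.25; inactive = the rest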
[1] = system: Clostridium sporogenes DSM 1664; experiment: growth (OD595) fold change vs plate DMSO controls (fold change (ratio)); higher = more growth
Method in brief: (§1)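 Shaken 96-well cultures in mGAM, grown anaerobically for 27 h at 37 °C, were read at 595 nm. OD came from blank-subtracted readings, corrected for background with 20 µM compound solutions in water and scaled by a calibration factor of 5. Growth is the fold change versus the plate's median DMSO control. Values average 2 biological replicates, and any fold change above 1.5 is NA.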

Escherichia coli IAI1 [2] = experiment: as above
Method in brief: as §1

[3] = system: Klebsiella aerogenes DSM 30053; experiment: as above
Method in brief: as §1

[4] = system: Ruminococcus gnavus DSM 108212; experiment: as above
Method in brief: as §1

[5] = system: Klebsiella aerogenes DSM 30053; experiment: fold change of Histamine concentration vs plate DMSO controls (fold change (ratio)); higher = more amine produced, active = hit call of the paper (significant change in both replicates, either direction)
Method in brief: (§2)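 Extracts of whole anaerobic mGAM cultures were analysed for amines by LC–triple-quadrupole MS with dynamic MRM and external calibration curves, with drift corrected within batch. Four gut strains were grown at 37 °C for 27 h in 80 µL wells with compounds at 20 µM final, sweeteners at 50 µM final. Each value expresses fold change over plate DMSO controls. The average of 2 biological replicates is shown.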

[6] = system: Clostridium sporogenes DSM 1664; experiment: fold change of Tryptamine concentration vs plate DMSO controls (fold change (ratio)); higher = more amine produced, active = hit call of the paper (significant change in both replicates, either direction)
Method in brief: as §2

[7] = system: Ruminococcus gnavus DSM 108212; experiment: as above
Method in brief: as §2

Escherichia coli IAI1 [8] = experiment: fold change of Putrescine concentration vs plate DMSO controls (fold change (ratio)); higher = more amine produced, active = hit call of the paper (significant change in both replicates, either direction)
Method in brief: as §2

[9] = system: Klebsiella aerogenes DSM 30053; experiment: as above
Method in brief: as §2

Escherichia coli IAI1 [10] = experiment: fold change of Cadaverine concentration vs plate DMSO controls (fold change (ratio)); higher = more amine produced, active = hit call of the paper (significant change in both replicates, either direction)
Method in brief: as §2

[11] = system: Klebsiella aerogenes DSM 30053; experiment: as above
Method in brief: as §2

[12] = system: Ruminococcus gnavus DSM 108212; experiment: fold change of 2-Phenylethylamine concentration vs plate DMSO controls (fold change (ratio)); higher = more amine produced, active = hit call of the paper (significant change in both replicates, either direction)
Method in brief: as §2

Row | SMILES | growth [1] | growth (Escherichia coli IAI1 [2]) | growth [3] | growth [4] | fold change of Histamine concentration [5] | fold change of Tryptamine concentration [6] | fold change of Tryptamine concentration [7] | fold change of Putrescine concentration (Escherichia coli IAI1 [8]) | fold change of Putrescine concentration [9] | fold change of Cadaverine concentration (Escherichia coli IAI1 [10]) | fold change of Cadaverine concentration [11] | fold change of 2-Phenylethylamine concentration [12]
1 | C=C(CC)C(=O)c1ccc(OCC(=O)O)c(Cl)c1Cl [Ethacrynic acid] (20 µM) | 1.11 | 0.984 | 1.01 | 1.19 | 0.964 (inactive) | 1.01 (inactive) | 0.941 (inactive) | 0.972 (inactive) | 1.03 (inactive) | 0.985 (inactive) | 0.999 (inactive) | 0.917 (inactive)
2 | CC(C)NC[C@H](O)COc1ccc(CC(N)=O)cc1 [(S,-) Atenolol] (20 µM) | 0 | 0.913 | 1.01 | 0.825 | 1.04 (inactive) | 0.0316 (active) | 0.944 (inactive) | 0.847 (inactive) | 1.03 (inactive) | 0.954 (inactive) | 1.02 (inactive) | 0.909 (inactive)
3 | COC(=O)C1=C(C)NC(C)=C(C(=O)OCCN(C)Cc2ccccc2)C1c1cccc([N+](=O)[O-])c1 (stereo unspecified) [Nicardipine hydrochloride] (20 µM) | 1.11 | 0.934 | 1.01 | 1.18 | 0.982 (inactive) | 0.981 (inactive) | 0.915 (inactive) | 1.04 (inactive) | 0.999 (inactive) | 0.995 (inactive) | 0.99 (inactive) | 0.858 (inactive)
4 | CC(=O)Oc1ccc(C(c2ccc(OC(C)=O)cc2)c2ccccn2)cc1 [Bisacodyl] (20 µM) | 0.976 | 0.978 | 0.993 | 0.731 | 1.06 (inactive) | 0.942 (inactive) | 0.988 (inactive) | 0.967 (inactive) | 1.02 (inactive) | 1 (inactive) | 0.998 (inactive) | 0.954 (inactive)
5 | N=C(NCCCCCCNC(=N)NC(=N)Nc1ccc(Cl)cc1)NC(=N)Nc1ccc(Cl)cc1 [Chlorhexidine] (20 µM) | 0.00305 | 0.885 | 0.782 | 0.0252 | 0.936 (inactive) | 0.032 (active) | 0.0867 (active) | 0.641 (inactive) | 0.783 (inactive) | 1.98 (active) | 1 (inactive) | 0.0518 (active)
6 | Clc1ccc(C(Cn2ccnc2)OCc2ccsc2Cl)c(Cl)c1 (stereo unspecified) [Tioconazole] (20 µM) | 1.21 | 0.866 | 0.838 | 0.0103 | 1.05 (inactive) | 0.957 (inactive) | 0.26 (active) | 1.01 (inactive) | 1.01 (inactive) | 0.982 (inactive) | 0.997 (inactive) | 0.275 (active)
7 | CN1CCC(OC(c2ccccc2)c2ccccc2)CC1 [Diphenylpyraline hydrochloride] (20 µM) | 0.998 | 0.955 | 0.989 | 1.13 | 1.05 (inactive) | 1.01 (inactive) | 0.999 (inactive) | 1.01 (inactive) | 0.995 (inactive) | 0.979 (inactive) | 0.983 (inactive) | 1.05 (inactive)
8 | CC#CCn1c(N2CCC[C@@H](N)C2)nc2c1c(=O)n(Cc1nc(C)c3ccccc3n1)c(=O)n2C [Linagliptin] (20 µM) | 1.01 | 1.03 | 0.993 | 0.856 | 1.08 (inactive) | 1.07 (inactive) | 1.02 (inactive) | 1.01 (inactive) | 1.02 (inactive) | 0.983 (inactive) | 0.996 (inactive) | 0.997 (inactive)
9 | CN[C@H](CC(C)C)C(=O)N[C@H]1C(=O)N[C@@H](CC(N)=O)C(=O)N[C@H]2C(=O)N[C@H]3C(=O)N[C@H](C(=O)N[C@H](C(=O)O)c4cc(O)cc(O)c4-c4cc3ccc4O)[C@H](O)c3ccc(c(Cl)c3)Oc3cc2cc(c3O[C@@H]2O[C@H](CO)[C@@H](O)[C@H](O)[C@H]2O[C@H]2C[C@](C)(N)[C@H](O)[C@H](C)O2)Oc2ccc(cc2Cl)[C@H]1O [Vancomycin hydrochloride] (20 µM) | 0 | 1.06 | 1.01 | 0.17 | 1.07 (inactive) | 0.0328 (active) | 0.0491 (active) | 1.01 (inactive) | 1.04 (inactive) | 0.953 (inactive) | 0.998 (inactive) | 0.0538 (active)
10 | N[C@@H](Cc1cc(I)c(Oc2ccc(O)c(I)c2)c(I)c1)C(=O)O [Liothyronine] (20 µM) | 0.986 | 0.992 | 1.03 | 1.09 | 0.981 (inactive) | 0.991 (inactive) | 0.88 (inactive) | 0.906 (inactive) | 0.99 (inactive) | 1.02 (inactive) | 0.993 (inactive) | 0.88 (inactive)
11 | O=C(O[C@@H]1C[C@@H]2C[C@H]3C[C@H](C1)N2CC3=O)c1c[nH]c2ccccc12 [Dolasetron mesilate] (20 µM) | 0.968 | 0.994 | 0.986 | 1.07 | 0.981 (inactive) | 1 (inactive) | 1.02 (inactive) | 0.942 (inactive) | 0.991 (inactive) | 0.979 (inactive) | 0.989 (inactive) | 1.04 (inactive)
12 | Cc1cc2nc3c(=O)[nH]c(=O)nc-3n(C[C@H](O)[C@H](O)[C@H](O)CO)c2cc1C [Riboflavine] (20 µM) | 1.09 | 0.982 | 0.997 | 0.982 | 0.984 (inactive) | 1 (inactive) | 1.08 (inactive) | 0.989 (inactive) | 0.964 (inactive) | 1.01 (inactive) | 0.994 (inactive) | 1.15 (inactive)
13 | Cc1ccc(=O)n(-c2ccccc2)c1 [Pirfenidone] (20 µM) | 0.978 | 0.995 | 0.983 | 0.984 | 1.02 (inactive) | 1.04 (inactive) | 0.978 (inactive) | 1.01 (inactive) | 1.01 (inactive) | 1.01 (inactive) | 0.981 (inactive) | 0.958 (inactive)
14 | CC(C)NCC(O)c1cc(O)cc(O)c1 (stereo unspecified) [Metaproterenol sulfate] (20 µM) | 0.982 | 1.03 | 1.02 | 1.17 | 0.981 (inactive) | 1.03 (inactive) | 0.957 (inactive) | 1.03 (inactive) | 0.979 (inactive) | 0.974 (inactive) | 0.992 (inactive) | 0.938 (inactive)
15 | CN(C)CCCN1c2ccccc2[S+]([O-])c2ccc(Cl)cc21 (stereo unspecified) [Chlorpromazine Sulfoxide] (20 µM) | 0.948 | 0.996 | 0.985 | 1.03 | 1.04 (inactive) | 1.06 (inactive) | 1.04 (inactive) | 0.993 (inactive) | 0.996 (inactive) | 1.01 (inactive) | 0.977 (inactive) | 1.1 (inactive)
16 | N=C(N)NCc1cccc(I)c1 [Iobenguane sulfate] (20 µM) | 0.944 | 0.983 | 0.971 | 0.721 | 0.89 (inactive) | 1 (inactive) | 1.08 (inactive) | 0.949 (inactive) | 0.914 (inactive) | 1.04 (inactive) | 1.1 (inactive) | 1.09 (inactive)
17 | Cc1ccc2c([nH]c(=O)c3c(=O)cc(C(=O)OCCC(C)C)oc32)c1C [Repirinast] (20 µM) | 1.15 | 1.03 | 0.997 | 1.08 | 1.03 (inactive) | 1.08 (inactive) | 0.977 (inactive) | 1.01 (inactive) | 1 (inactive) | 1.03 (inactive) | 0.998 (inactive) | 0.964 (inactive)
18 | O=C(C1CCCCC1)N1CC(=O)N2CCc3ccccc3C2C1 (stereo unspecified) [Praziquantel] (20 µM) | 1.01 | 0.975 | 0.99 | 0.82 | 1.06 (inactive) | 0.989 (inactive) | 1.03 (inactive) | 0.947 (inactive) | 1.02 (inactive) | 1.02 (inactive) | 0.978 (inactive) | 0.992 (inactive)
19 | CC1=C(C(=O)O)N2C(=O)[C@@H](NC(=O)[C@H](N)C3=CCC=CC3)[C@H]2SC1 [Cephradine monohydrate] (20 µM) | 1.11 | 1.04 | 1.02 | 1.07 | 0.968 (inactive) | 1.04 (inactive) | 1 (inactive) | 1.05 (inactive) | 1 (inactive) | 0.921 (inactive) | 0.988 (inactive) | 0.994 (inactive)
20 | Cc1cc(/C=C/c2ccc3cc(N(C)C)ccc3[n+]2C)c(C)n1-c1ccccc1 [Pyrvinium pamoate] (20 µM) | 1.21 | 1.12 | 0.958 | 0.853 | 0.936 (inactive) | 0.95 (inactive) | 0.975 (inactive) | 1.22 (inactive) | 1.01 (inactive) | 0.966 (inactive) | 1.02 (inactive) | 1.04 (inactive)
21 | CC1=C(C(=O)O)N2C(=O)[C@@H](NC(=O)[C@H](N)c3ccc(O)cc3)[C@H]2SC1 [Cefadroxil] (20 µM) | 0.898 | 1.03 | 1 | 1.08 | 1.08 (inactive) | 0.974 (inactive) | 1 (inactive) | 1.03 (inactive) | 1.01 (inactive) | 1.02 (inactive) | 0.996 (inactive) | 1.03 (inactive)
22 | CC(=O)O[C@]1(C(C)=O)CC[C@H]2[C@@H]3C=C(Cl)C4=CC(=O)CC[C@]4(C)[C@H]3CC[C@@]21C [Chlormadinone acetate] (20 µM) | 1.01 | 1 | 0.994 | 0.974 | 1.04 (inactive) | 0.965 (inactive) | 0.931 (inactive) | 1.04 (inactive) | 1.02 (inactive) | 1.02 (inactive) | 0.995 (inactive) | 0.895 (inactive)
23 | Cn1c(=O)c2[nH]cnc2n(C)c1=O [Aminophylline] (20 µM) | 0.81 | 0.991 | 0.955 | 0.972 | 0.965 (inactive) | 1.06 (inactive) | 0.972 (inactive) | 1.17 (inactive) | 1.02 (inactive) | 1.01 (inactive) | 1 (inactive) | 0.939 (inactive)
